Assay outcomes (PubChem)
ABHD5-PLIN5 inh = blocks binding of human ABHD5 to perilipin-5. Q00G26+Q8WTS1. Split G. princeps luciferase complementation, luminescence, 4 h. inhibition, % at 4 µM. hit rate 0.78% among 360,000. AID 602281;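 active means inhibition above the mean inhibition across every tested compound plus 3 SD, cut at about 22% in these data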;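 further: 0% = DMSO only wells and the 100% control is not disclosed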
TLR9-MyD88 inh = blocks human TLR9 binding to MyD88; CHO BLA complementation TLR9-MyD88, CCF4 FRET ratio; inhibition, % at 4.98 µM; hit rate 0.21% among 340,000; AID 504734;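 active means inhibition above the mean over all tested compounds plus 3 SD, cut at about 21% in these data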;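 further: 0% = DMSO only wells and 100% = clavulanate BLA inhibitor control wells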
NOD2 RIPK2 PPI = NOD2-RIPK2 protein interaction inhibition; CHO BLA complementation NOD2-RIPK2, CCF4 ratio; inhibition, % at 4.98 µM; O43353; hit rate 0.38% among 360,000; in the data active means inhibition above about 21%;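 further: 0% = vehicle only and 100% = reference blocker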
TLR4-MyD88 BLA = inhibitors of human TLR4-MyD88 binding; HeLa CL3-4 TLR4/MyD88 BLA complementation, FRET ratio; hit rate 0.18% among 200,000; O00206+Q99836; inhibition, % at 8.4 µM; AID 861; in the data active means inhibition above about 25%;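 further: 0% = vehicle and 100% = reference inhibitor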
ABHD5 PLIN5 conf = ABHD5-PLIN5 interaction inhibition, confirmed | shares compounds with ABHD5-PLIN5 inh | inhibition, % at 4 µM | AID 651612 | biochemical ABHD5-PLIN5 interaction, luminescence | hit rate 67% among 2,200; in the data active means inhibition above about 23%;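 further: 0% = DMSO vehicle wells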
HNF4 counter = active in HNF4 split-luciferase counter-screen for ABHD5-PLIN5 inhibitors; shares compounds with ABHD5-PLIN5 inh; HNF4 dimerization, luminescence, biochemical; inhibition, % at 4 µM; hit rate 77% among 2,200; AID 651674;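 active means mean inhibition across replicate wells exceeding the computed hit threshold, cut at about 13% in these data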;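 further: light from luciferase halves that rejoin when HNF4 fusion proteins dimerize; 0% = DMSO only wells and the 100% control is not given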
Starred values were filed as active, the others as inactive; x = not tested or not shown. Most compounds without a hit are left out; they make up all but 1.2% or so of the library.

SMILES | ABHD5-PLIN5 inh | TLR9-MyD88 inh | NOD2 RIPK2 PPI | TLR4-MyD88 BLA | ABHD5 PLIN5 conf | HNF4 counter
O=C1NC(=O)C2(CCc3ccccc32)N1 (stereo not drawn) | 3 | -5 | 6 | -3 | x | x
CC1(C(=O)NS(=O)(=O)C2CC2)CCN(C(=O)C2(c3ccc(Cl)cc3)CCCC2)C1 (stereo not drawn) | 2 | x | -2 | x | x | x
CC(NC(=O)COC(=O)CCN1C(=O)C2CC=CCC2C1=O)c1ccc(Br)cc1 (stereo not drawn) | 6 | -3 | -3 | x | x | x
COc1ccc(C(NC(=O)/C=C/c2ccco2)c2ccc(OC)cc2)cc1 | 25* | 5 | -6 | 7 | 66* | 46*
COc1ccc(NC(=O)C(c2ccncc2)n2c(=O)c(-c3ccco3)nc3ccccc32)cc1 (stereo not drawn) | 12 | x | -2 | x | x | x
Cc1ccccc1NC(=O)c1cccc(C(=O)Nc2ccccc2C)n1 | 1 | -5 | -8 | x | x | x
O=c1c2cc(F)ccc2sn1-c1ccccc1Cl | -8 | 0 | -5 | x | x | x
COc1ccc(-c2nc(CN3CCN(c4cc(C)nc(C)c4)CC3)c(C)o2)c2ccccc12 | 25* | -4 | 5 | 1 | 12 | 1
CC(=O)N1CCN(c2nc(-c3ccco3)c3c(c2C#N)CC(C)(C)SC3)CC1 | 35* | -8 | 3 | -15 | 21 | 18*
O=C(Nc1cccc(F)c1)C1CCCN1C(=O)OCc1ccccc1 (stereo not drawn) | -11 | 4 | 5 | x | x | x
O=C(CSc1ccc2nnc(CCNC(=O)c3ccccc3)n2n1)NC1CCCC1 | 5 | -4 | 4 | x | x | x
CC(O)CNCCCOc1ccc(Cl)cc1C(C)(C)C (stereo not drawn) | 29* | -12 | -10 | -1 | 11 | 6
Cc1nc2ccc([N+](=O)[O-])cc2nc1C | 4 | 7 | 1 | -23 | x | x
CCOc1ccc(N)c(SSc2cc(OCC)ccc2N)c1 | 73* | -4 | -9 | x | 82* | 97*
COc1ccccc1CNCCS(=O)(=O)NCc1ccccc1 | -5 | -9 | -12 | x | x | x
CCN1CCN(Cc2c(O)ccc3c2O/C(=C\C=C\c2ccccc2)C3=O)CC1 | 34* | 6 | 7 | 4 | 23* | 19*
N#CCCN1CCCN(CCC#N)CCN(CCC#N)CCCN(CCC#N)CC1 | 3 | -2 | -12 | x | x | x
CCCOc1ccccc1-n1sc2c(c1=S)-c1cc(OC)cc3c1N(C(=O)C3=O)C2(C)C | 35* | 11 | -5 | 12 | 78* | 67*
Brc1ccc2nc(-c3ccco3)c(Cc3ccsc3)n2c1 | 75* | x | 3 | x | 49* | 91*
CCC(C)Sc1cccc(-c2nc3ccc(C)cn3c2NC2CCCCC2)c1 (stereo not drawn) | -24 | 1 | -9 | x | x | x
COc1ccc(NC(=O)c2cc(C3CCCCN3S(C)(=O)=O)on2)c(C)c1 (stereo not drawn) | 7 | x | -13 | x | x | x
C[C@H](CO)N1C[C@H](C)[C@@H](CN(C)Cc2ccc(C(=O)Nc3ccccc3N)cc2)Oc2c(NC(=O)C3CCCCC3)cccc2C1=O | 72* | -7 | 2 | x | 1 | 3
COc1ccc(NC(=O)CCc2nnc3ccc(NCc4ccco4)nn23)cc1 | 1 | -17 | 3 | x | x | x
Cc1onc(-c2ccccc2Cl)c1C(=O)Oc1cccc2cccnc12 | -3 | 2 | -8 | -12 | x | x
CN(C)c1ccc(S(=O)(=O)N2CCCCC2)cc1NC(=O)COc1ccccc1F | -4 | -1 | 8 | x | x | x
SMILES | ABHD5-PLIN5 inh | TLR9-MyD88 inh | NOD2 RIPK2 PPI | TLR4-MyD88 BLA | ABHD5 PLIN5 conf | HNF4 counter
OC[C@@H]1CN(Cc2ccc(-c3ccccc3)cc2)C[C@H](n2cnc3c(NCc4ccncc4)ncnc32)O1 | 2 | x | -15 | x | x | x
CCOc1cc(/C=C2\COc3ccccc3C2=O)ccc1OCC(=O)N(C)C | 61* | 2 | -10 | x | 77* | 69*
COc1ccc(Cc2ccccc2C(=O)O)cc1 | 4 | -9 | 5 | x | x | x
COc1ccc(-n2cc(CNC3CCN(C)CC3)c(-c3cccc(F)c3)n2)cc1 | 32* | -5 | 13 | -3 | 19 | 11
Cc1ccc(OCC(=O)N2N=C(c3ccc(Cl)cc3)CC2c2ccco2)c([N+](=O)[O-])n1 (stereo not drawn) | 24* | 4 | 6 | -11 | 7 | 14*
COc1ccccc1-c1cnc(C(O)c2ccc(SC)cc2)[nH]1 (stereo not drawn) | -1 | x | 8 | x | x | x
CCN(CC(=O)NCc1ccc(F)cc1)C(=O)C1CCN(S(=O)(=O)c2ccc(C(C)C)cc2)CC1 | -4 | 4 | 4 | x | x | x
O=S(=O)(C/C(=C/CO)S(=O)(=O)c1ccccc1)c1ccccc1 | 65* | 2 | 19 | 10 | 95* | 92*
Cc1c(CN2CCC(CO)(Cc3cccc(C(F)(F)F)c3)CC2)c2ccccc2n1C | 28* | -8 | -4 | -17 | 19 | 7
O=C(COC(=O)c1cccc(S(=O)(=O)NCc2ccccc2)c1)NC1CC1 | 5 | 8 | -2 | x | x | x
Nc1nsc2ccccc12 | 45* | -2 | 6 | 4 | 57* | 64*
O=C(CSc1nnc(-c2ccncc2)n1Cc1ccco1)c1ccc(Cl)cc1 | 32* | 6 | -1 | -21 | 18 | 29*
CC(=O)NC(c1cccc(F)c1)c1nc(-c2ccoc2)cs1 (stereo not drawn) | 8 | x | 9 | x | x | x
COCCCN1CN(S(=O)(=O)c2ccc(C)cc2C)c2nc3ccccc3nc21 | 28* | 1 | -2 | x | 12 | 15*
Cc1ccc2c(c1)C(C)CC(C)(C)N2C(=O)CN1CCN(C)CC1 (stereo not drawn) | 2 | 4 | 10 | x | x | x
O=C1Nc2ccc(F)cc2C12OCCO2 | 9 | 5 | -13 | x | x | x
COc1ccc(C2C(C#N)=C(N)Oc3cc(C)n(Cc4ccco4)c(=O)c32)cc1 (stereo not drawn) | 32* | -10 | 4 | -4 | 66* | 68*
COc1ccc(OCC(=O)Nc2cc(S(=O)(=O)N3CCCC3)ccc2Cl)cc1 | -1 | -3 | -12 | x | x | x
Nc1nc(Sc2c([N+](=O)[O-])cc(C(F)(F)F)cc2[N+](=O)[O-])n[nH]1 | 58* | 8 | 5 | x | 79* | 98*
Cc1ccc2nc(NC(=O)c3cc(-c4ccco4)nc4ccccc34)sc2c1 | 8 | 0 | -1 | -13 | x | x
O=C(c1ccco1)N1CCN(C(=O)c2ccc(CS(=O)c3ccc(Br)cc3)o2)CC1 (stereo not drawn) | 4 | -6 | -5 | x | x | x
O=C1C=C(C2OC(CO)C(O)C2O)C(=O)N1 (stereo not drawn) | 68* | -1 | 0 | x | 48* | 104*
CCN(CC(=O)Nc1cc(Cl)ccc1C)CC(=O)NC1CC1 | 2 | -13 | -1 | x | x | x
CN(C)c1ccc(-n2cccc2/C=C/[N+](=O)[O-])cc1 | 52* | 0 | 15 | 7 | 82* | 71*
CCN(CC)c1ccc(N=Nc2nn(C)c(C)c2[N+](=O)[O-])cc1 | 25* | -1 | 3 | 6 | 29* | 33*
